For assay [1], the target named is Serine/threonine-protein kinase pim-2 (Homo sapiens) (UniProt Q9P1W9). The settings on record: at 1 µM.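 Note: each value is a mean of the inhibition measurements against the kinase.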
Assay [2] deals with Serine/threonine-protein kinase pim-3 (Homo sapiens) (UniProt Q86V86). The settings on record: at 0.1 µM.
Assay [3] has the same target. To be noted: at 1 µM.
In assay [4] the target is T1, MAP kinase-activated protein kinase 5 (Homo sapiens) (UniProt Q8IW41).
T1 sequence (whole entry): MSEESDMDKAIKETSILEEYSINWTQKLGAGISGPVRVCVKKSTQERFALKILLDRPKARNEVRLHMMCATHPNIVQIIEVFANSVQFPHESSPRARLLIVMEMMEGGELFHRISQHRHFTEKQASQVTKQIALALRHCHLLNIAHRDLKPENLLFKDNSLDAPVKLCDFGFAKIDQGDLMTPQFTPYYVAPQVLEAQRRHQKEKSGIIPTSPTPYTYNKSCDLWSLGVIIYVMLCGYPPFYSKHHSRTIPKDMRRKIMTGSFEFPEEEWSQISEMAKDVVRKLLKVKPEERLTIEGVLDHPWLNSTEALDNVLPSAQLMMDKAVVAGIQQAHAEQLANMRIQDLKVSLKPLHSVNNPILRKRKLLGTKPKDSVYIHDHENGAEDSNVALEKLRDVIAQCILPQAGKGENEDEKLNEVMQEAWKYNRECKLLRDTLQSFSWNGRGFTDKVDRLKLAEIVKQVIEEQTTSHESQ
To be noted: at 0.1 µM.

Assay [5] addresses T1, MAP kinase-activated protein kinase 5 (Homo sapiens). The settings on record: at 1 µM.
For assay [6], the target named is Serine/threonine-protein kinase SIK1 (Homo sapiens) (UniProt P57059). To be noted: at 0.1 µM.
Chain of Serine/threonine-protein kinase SIK1 (Homo sapiens) (P57059 whole entry): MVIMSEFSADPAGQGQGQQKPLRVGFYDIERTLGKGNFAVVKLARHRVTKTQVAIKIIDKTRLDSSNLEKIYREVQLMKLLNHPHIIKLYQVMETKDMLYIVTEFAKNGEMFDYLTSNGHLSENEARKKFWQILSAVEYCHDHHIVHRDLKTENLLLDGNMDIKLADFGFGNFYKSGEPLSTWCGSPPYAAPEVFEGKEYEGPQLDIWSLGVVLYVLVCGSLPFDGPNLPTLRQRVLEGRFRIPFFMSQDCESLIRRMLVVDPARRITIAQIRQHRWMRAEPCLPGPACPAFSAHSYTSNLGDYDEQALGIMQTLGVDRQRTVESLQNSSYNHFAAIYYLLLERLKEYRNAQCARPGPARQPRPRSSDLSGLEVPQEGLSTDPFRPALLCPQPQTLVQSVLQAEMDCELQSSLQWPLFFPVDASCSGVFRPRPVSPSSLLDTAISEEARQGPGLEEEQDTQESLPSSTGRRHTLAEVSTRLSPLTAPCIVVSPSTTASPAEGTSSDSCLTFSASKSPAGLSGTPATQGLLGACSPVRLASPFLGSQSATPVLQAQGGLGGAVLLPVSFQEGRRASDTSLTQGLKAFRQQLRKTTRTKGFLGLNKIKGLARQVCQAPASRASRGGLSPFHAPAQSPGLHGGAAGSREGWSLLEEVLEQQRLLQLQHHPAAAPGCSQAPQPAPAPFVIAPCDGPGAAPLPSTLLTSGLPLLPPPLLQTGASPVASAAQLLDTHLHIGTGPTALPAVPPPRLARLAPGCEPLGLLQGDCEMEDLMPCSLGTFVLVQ
Assay [7] shares this target. To be noted: at 1 µM.
The target of assay [8] is Serine/threonine-protein kinase SIK2 (Homo sapiens) (UniProt Q9H0K1). The settings on record: at 0.1 µM.
Chain of Serine/threonine-protein kinase SIK2 (Homo sapiens) (Q9H0K1 whole entry, looked up): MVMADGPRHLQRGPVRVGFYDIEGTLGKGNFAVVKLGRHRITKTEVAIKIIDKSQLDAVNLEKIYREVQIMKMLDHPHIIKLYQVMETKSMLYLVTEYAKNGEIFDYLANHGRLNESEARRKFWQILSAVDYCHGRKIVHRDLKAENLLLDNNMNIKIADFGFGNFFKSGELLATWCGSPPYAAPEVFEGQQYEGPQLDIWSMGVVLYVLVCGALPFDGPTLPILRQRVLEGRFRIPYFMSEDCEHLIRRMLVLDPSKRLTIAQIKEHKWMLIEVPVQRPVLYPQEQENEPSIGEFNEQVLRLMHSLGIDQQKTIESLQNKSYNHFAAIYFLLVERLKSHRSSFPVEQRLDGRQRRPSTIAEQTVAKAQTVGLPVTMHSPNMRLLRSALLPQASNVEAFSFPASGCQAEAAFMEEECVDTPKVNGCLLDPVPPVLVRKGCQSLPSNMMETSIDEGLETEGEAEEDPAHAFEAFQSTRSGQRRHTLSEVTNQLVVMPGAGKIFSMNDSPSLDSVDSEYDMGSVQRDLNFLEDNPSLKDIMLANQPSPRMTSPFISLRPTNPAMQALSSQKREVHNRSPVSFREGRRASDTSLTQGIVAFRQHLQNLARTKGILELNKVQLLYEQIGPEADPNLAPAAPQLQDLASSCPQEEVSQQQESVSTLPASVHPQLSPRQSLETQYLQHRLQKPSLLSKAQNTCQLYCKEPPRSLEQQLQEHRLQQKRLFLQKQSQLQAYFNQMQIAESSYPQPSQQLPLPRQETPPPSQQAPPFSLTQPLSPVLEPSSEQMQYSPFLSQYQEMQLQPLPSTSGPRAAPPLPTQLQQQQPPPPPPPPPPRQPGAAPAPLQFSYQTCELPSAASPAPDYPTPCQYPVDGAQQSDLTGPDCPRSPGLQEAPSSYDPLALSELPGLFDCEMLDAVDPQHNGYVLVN
Assay [9] shares this target. The settings on record: at 1 µM.
The target in assay [10] is T2, Serine/threonine-protein kinase TBK1 (Homo sapiens) (UniProt Q9UHD2).
T2 sequence (whole entry): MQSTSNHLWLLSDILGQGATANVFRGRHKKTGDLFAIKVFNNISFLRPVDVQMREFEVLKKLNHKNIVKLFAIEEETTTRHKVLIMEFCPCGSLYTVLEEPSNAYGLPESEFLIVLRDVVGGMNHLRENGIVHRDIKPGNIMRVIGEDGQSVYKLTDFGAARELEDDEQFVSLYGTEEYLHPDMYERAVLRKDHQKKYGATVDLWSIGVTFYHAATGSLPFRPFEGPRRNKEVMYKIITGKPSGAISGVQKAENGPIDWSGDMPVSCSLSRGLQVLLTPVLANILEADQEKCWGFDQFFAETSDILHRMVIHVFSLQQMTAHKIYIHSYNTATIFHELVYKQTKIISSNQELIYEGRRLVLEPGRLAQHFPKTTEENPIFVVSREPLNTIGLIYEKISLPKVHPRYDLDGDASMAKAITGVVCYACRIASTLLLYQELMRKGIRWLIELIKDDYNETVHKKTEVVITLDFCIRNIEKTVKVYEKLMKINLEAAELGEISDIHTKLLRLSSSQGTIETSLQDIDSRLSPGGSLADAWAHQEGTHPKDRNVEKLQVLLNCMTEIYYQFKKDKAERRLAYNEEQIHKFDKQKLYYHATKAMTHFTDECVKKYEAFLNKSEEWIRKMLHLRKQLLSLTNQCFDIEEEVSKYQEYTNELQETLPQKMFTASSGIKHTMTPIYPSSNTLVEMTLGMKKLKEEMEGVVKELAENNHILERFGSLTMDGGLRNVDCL
The settings on record: at 0.1 µM.

Assay [11] concerns the target T2, Serine/threonine-protein kinase TBK1 (Homo sapiens). To be noted: at 1 µM.
The target of assay [12] is T3, Testis-specific serine/threonine-protein kinase 1 (Homo sapiens) (UniProt Q9BXA7).
T3 sequence (whole entry): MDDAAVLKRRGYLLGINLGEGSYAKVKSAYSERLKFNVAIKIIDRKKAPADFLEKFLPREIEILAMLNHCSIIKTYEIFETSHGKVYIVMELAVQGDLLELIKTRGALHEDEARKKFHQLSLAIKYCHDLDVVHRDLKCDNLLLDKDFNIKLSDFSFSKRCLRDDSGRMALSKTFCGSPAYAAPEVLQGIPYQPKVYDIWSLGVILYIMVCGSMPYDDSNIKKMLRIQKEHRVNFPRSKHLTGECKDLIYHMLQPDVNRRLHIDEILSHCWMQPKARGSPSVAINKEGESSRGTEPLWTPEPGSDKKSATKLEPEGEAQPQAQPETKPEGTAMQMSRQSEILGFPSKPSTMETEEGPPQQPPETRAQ
The settings on record: at 0.1 µM.

The target in assay [13] is T3, Testis-specific serine/threonine-protein kinase 1 (Homo sapiens). The settings on record: at 1 µM.
The target in assay [14] is T4, Testis-specific serine/threonine-protein kinase 2 (Homo sapiens) (UniProt Q96PF2).
T4 sequence (whole entry): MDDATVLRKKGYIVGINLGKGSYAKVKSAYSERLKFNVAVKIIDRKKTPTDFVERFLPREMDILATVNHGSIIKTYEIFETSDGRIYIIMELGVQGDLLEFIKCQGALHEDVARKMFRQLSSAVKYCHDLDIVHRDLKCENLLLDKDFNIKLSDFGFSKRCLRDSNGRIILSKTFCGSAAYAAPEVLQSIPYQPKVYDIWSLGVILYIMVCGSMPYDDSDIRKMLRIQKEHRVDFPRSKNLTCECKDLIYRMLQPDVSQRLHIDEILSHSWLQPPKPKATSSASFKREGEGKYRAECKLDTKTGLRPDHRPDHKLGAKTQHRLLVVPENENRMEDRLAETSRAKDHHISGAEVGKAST
To be noted: at 0.1 µM.

The target of assay [15] is T4, Testis-specific serine/threonine-protein kinase 2 (Homo sapiens). The settings on record: at 1 µM.
Assay [16] has as its target Casein kinase I isoform alpha (Homo sapiens) (UniProt P48729). To be noted: at 0.1 µM.
Assay [17] shares this target. The settings on record: at 1 µM.
Assay [18] has as its target Casein kinase I isoform gamma-1 (Homo sapiens) (UniProt Q9HCP0). The settings on record: at 0.1 µM.
Assay [19] has the same target. To be noted: at 1 µM.
The target of assay [20] is Casein kinase I isoform gamma-2 (Homo sapiens) (UniProt P78368). To be noted: at 0.1 µM.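 Note: values are mean inhibition figures reported as part of the GSK PKIS dataset.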
Chain of Casein kinase I isoform gamma-2 (Homo sapiens) (P78368 whole entry, looked up, canonical isoform): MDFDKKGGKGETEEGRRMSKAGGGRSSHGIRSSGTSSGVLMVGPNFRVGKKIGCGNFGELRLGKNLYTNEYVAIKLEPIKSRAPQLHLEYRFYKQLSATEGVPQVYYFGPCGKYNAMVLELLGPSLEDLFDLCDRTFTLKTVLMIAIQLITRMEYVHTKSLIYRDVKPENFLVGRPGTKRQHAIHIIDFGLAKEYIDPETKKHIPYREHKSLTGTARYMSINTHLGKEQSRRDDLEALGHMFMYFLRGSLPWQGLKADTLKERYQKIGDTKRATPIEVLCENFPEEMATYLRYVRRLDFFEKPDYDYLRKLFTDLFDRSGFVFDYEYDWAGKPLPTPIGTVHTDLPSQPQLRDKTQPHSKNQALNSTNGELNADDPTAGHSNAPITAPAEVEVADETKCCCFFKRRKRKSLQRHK

Chain of Serine/threonine-protein kinase pim-2 (Homo sapiens) (Q9P1W9 whole entry, looked up): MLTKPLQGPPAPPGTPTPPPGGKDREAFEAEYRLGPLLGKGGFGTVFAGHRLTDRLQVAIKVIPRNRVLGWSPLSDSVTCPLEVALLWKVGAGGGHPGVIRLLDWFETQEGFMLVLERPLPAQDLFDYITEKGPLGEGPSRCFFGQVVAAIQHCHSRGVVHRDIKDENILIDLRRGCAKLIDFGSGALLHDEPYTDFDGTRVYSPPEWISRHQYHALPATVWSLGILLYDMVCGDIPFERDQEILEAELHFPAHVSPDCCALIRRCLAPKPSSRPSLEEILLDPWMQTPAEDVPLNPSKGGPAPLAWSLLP
Chain of Casein kinase I isoform gamma-1 (Homo sapiens) (Q9HCP0 whole entry, looked up, canonical isoform): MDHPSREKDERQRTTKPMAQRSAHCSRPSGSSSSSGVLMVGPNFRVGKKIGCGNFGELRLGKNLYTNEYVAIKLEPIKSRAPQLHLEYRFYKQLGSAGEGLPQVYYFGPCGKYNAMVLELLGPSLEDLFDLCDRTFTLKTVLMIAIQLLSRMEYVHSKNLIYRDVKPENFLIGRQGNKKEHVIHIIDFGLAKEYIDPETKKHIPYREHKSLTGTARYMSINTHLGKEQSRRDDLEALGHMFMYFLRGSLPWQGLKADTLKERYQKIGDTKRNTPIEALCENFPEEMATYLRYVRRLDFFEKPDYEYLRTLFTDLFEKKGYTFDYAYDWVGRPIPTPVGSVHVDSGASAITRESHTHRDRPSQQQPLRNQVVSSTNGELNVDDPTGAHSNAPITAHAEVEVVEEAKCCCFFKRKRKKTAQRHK
Chain of Casein kinase I isoform alpha (Homo sapiens) (P48729 2-337 limits assumed): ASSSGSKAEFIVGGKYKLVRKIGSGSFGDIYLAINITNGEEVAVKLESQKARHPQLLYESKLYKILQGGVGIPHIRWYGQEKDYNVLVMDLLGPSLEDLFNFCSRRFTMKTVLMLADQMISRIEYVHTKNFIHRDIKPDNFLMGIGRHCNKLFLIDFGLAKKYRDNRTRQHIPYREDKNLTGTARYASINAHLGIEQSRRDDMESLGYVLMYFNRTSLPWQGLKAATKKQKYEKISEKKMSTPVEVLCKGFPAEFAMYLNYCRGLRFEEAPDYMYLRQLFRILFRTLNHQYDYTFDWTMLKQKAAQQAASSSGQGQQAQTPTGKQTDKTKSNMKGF

The inhibition is the relative decrease from the control value, in per cent. Consider `CC(C)c1ccc(Nc2nccc(-c3cnn4ncccc34)n2)cc1`, for which the inhibition in assay [1] was found to be 1.73%; in [2], 0.51%; in assay [3], 6.16%; in assay [4] it was 0.53%; in [5], 1.09%; in [6], 4.79%. Moreover, the inhibition turned out to be 8.55% in assay [7]; 2.73% in assay [8]; 11.3% in [9]; 1.14% in assay [10]; 13.9% in assay [11]; 3.15% in assay [12]. In addition, the inhibition in [13] was 5.95%; in [14] it was 2.67%; in [15], 0.57%; in [16], -5.73%; in [17], 12.9%; in assay [18], 2.02%. The inhibition in assay [19] was determined as 8.9%; in assay [20], 3.16%.
For `CN(C)CCCn1c(-c2nonc2N)nc2cnccc21`, the inhibition is 0.24% in assay [1]; -0.78% in [2]; 1.03% in [3]; 0.98% in [4]; -0.25% in [5]; 3.24% in assay [6]. Moreover, the inhibition was 8.57% in assay [7]; -0.97% in assay [8]; 5.74% in [9]; 1.24% in assay [10]; 6.08% in [11]; 3.44% in [12]. In addition, the inhibition in assay [13] stood at 7.78%; in assay [14], 0.64%; in [15], 0.45%; in [16], 5.03%; in assay [17] it was 6.31%; in assay [18], 4.45%. Besides, the figures for the inhibition in [19] and in assay [20] were 5.34% and 3.15%, respectively.
Consider `Cc1cc(O)cc(C)c1/C=C/c1cncc(C(=O)N(C)C)c1`, for which the inhibition in [1] is 0.34%; in assay [2], -1.55%; in assay [3], -0.09%; in [4], 0.59%; in assay [5], -0.52%; in assay [6], 9.45%. Further, the inhibition is 29.4% in [7]; 4.34% in assay [8]; 4.27% in assay [9]; 1.36% in assay [10]; 4.11% in assay [11]; 4.05% in assay [12]. Also, the inhibition in assay [13] was found to be 0.84%; in [14], 2.08%; in [15], 0.19%; in [16], 1.94%; in assay [17], 3.01%; in assay [18], 1.26%. Further, the inhibition in [19] was 1.95%; in assay [20], 1.03%.
Turning to `Cc1ccc2c(-c3ccnc(Nc4cccc(C(F)(F)F)c4)n3)c(-c3ccccc3)nn2n1`, the inhibition in assay [1] was -0.7%; in [2], 0.5%; in assay [3], 1.85%; in assay [4] it was 1.8%; in assay [5] it was 1.94%; in [6], 6.3%. Further, the inhibition turned out to be 15.8% in assay [7]; 1.03% in assay [8]; 9.81% in [9]; 3.23% in [10]; 4.86% in assay [11]; 3.88% in [12]. Further, the inhibition in [13] was found to be 4.11%; in [14] it was 1.4%; in [15] it was 2.15%; in assay [16] it was 15.3%; in assay [17] it was 59.2%; in assay [18], 5%. The figures for the inhibition in [19] and in assay [20] were 14% and 3.82%, respectively.
For `c1ccc(Nc2ncc(-c3ccccc3)o2)cc1`, the inhibition in assay [1] is -0.45%; in assay [2] it was 0.11%; in [3] it was 2.31%; in [4], 2.01%; in assay [5] it was 1.68%; in [6], 3.63%. Besides, the inhibition in assay [7] came to 12.6%; in [8], 7.32%; in assay [9], 13.8%; in assay [10] it was 5.72%; in [11], 5.74%; in [12] it was 5.73%. Further, the inhibition was 6.03% in assay [13]; 2.44% in assay [14]; 3.66% in assay [15]; 4.02% in assay [16]; 7.73% in assay [17]; 3.94% in assay [18]. Also, the figures for the inhibition in assay [19] and in assay [20] were 5.22% and 3.32%, respectively.
As for `CN(C)C(=O)O[C@@H]1CN[C@@H](C#Cc2cc3ncnc(Nc4ccc(OCc5cccc(F)c5)c(Cl)c4)c3s2)C1`, the inhibition in [1] is 0.58%; in [2], -0.21%; in assay [3], -1.29%; in assay [4], -0.43%; in assay [5], -2.16%; in assay [6] it was 0.03%. Moreover, the inhibition is 3.96% in [7]; -0.41% in [8]; 10.1% in [9]; 4.03% in assay [10]; 2.9% in [11]; -0.67% in assay [12]. Besides, the inhibition in assay [13] was -0.36%; in [14], -0.92%; in assay [15], -1.41%; in [16], 9.15%; in assay [17], 6.58%; in assay [18] it was 2%. The inhibition came out at 6.01% in assay [19] and 1.45% in [20].
As for `Cc1ccc(C(=O)NC2CC2)cc1-c1ccc2[nH]ncc2c1`, the inhibition in [1] was 0.98%; in assay [2] it was 1.05%; in assay [3], 4.89%; in assay [4], -1.55%; in [5], -1.4%; in [6], -8.63%. Moreover, the inhibition in [7] is -5.39%; in assay [8] it was -3.95%; in assay [9] it was -7.9%; in [10], -3.58%; in [11] it was -1.07%; in assay [12] it was -1.33%. Moreover, the inhibition in assay [13] is -2.04%; in assay [14], -2.24%; in assay [15] it was -1.65%; in [16], -6.12%; in [17], -2.96%; in [18] it was -3.43%. The inhibition was -2.76% in assay [19] and -2.87% in [20].

The record behind these values is ChEMBL document CHEMBL1961873, “Compounds: GSK PKIS; Assays: Nanosyn kinase panel” (2012).
